# Bioassay records deposited in PubChem BioAssay by Broad Institute.
# Shown are actives, neighbours in structure and some others; about 3.4% of the full set was active somewhere.
# EWS-Fli inh: EWS/Fli transcriptional activity inhibition; A673 NR0B1-luciferase reporter, viability-normalised; inhibition, % at 12.6 µM; actives 0.67% (n = 350,000);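 active means mean inhibition of at least 50% after viability correction, with every replicate also passing that limit; inconclusive means mean reaches 50% but only one of two replicates passes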;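 further: firefly luciferase signal divided by Alamar Blue viability fluorescence both relative to DMSO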
# rRNA inh HTS: inhibits bacterial ribosomal RNA function over humanized ribosomes | GFP signal change (wild-type ribosome), % (no concentration beside the values) | actives 1.6% (n = 350,000) | E. coli WT GFP vs humanized-ribosome RFP mutants, fluorescence, 24 h; hits give low values; DMSO median 0, no signal -100;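 active means significant combined selectivity score with lowered wild-type GFP, culture density cut under 30%, mutant RFP and density less affected; inactive means any of these conditions unmet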
# LGR2 inh: Drosophila LGR2 receptor signaling inhibition; HEK293 LGR2, CRE-luciferase, bursicon-stimulated, 4 h; inhibition, % at 9.99 µM; actives 0.35% (n = 380,000);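 active means drop in luminescence signal, shown as inhibition above about 50% in the replicate tests, limit read from the data, passing the limit was not always enough; inconclusive means probably only some replicates passing the limit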;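 further: agonist challenge used bursicon conditioned medium at about half maximal strength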
# PGC1a acetyl inh: modulators of PGC1a acetylation; U2OS PGC1a acetylation, AlphaScreen anti-acetyl-lysine; with virally co-expressed GCN5 acetyltransferase; inhibition, % at 15.6 µM; actives 0.17% (n = 350,000);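 active means every replicate shows inhibition of at least 40%; inconclusive means mean inhibition at least 40% but some replicate below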;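 further: 0% = neutral control wells and 100% = positive control wells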
# SIRT5 block: sirtuin-5 (human) deacylase inhibition; Q9NXA8; Purified SirT5, succinyl-peptide AMC, trypsin-coupled fluorescence; inhibition, % at 15 µM; actives 1.1% (n = 330,000); in the data active means inhibition above about 15%; inconclusive means no clear call, values can overlap the other calls
# Target sequence (Q9NXA8 whole entry, looked up): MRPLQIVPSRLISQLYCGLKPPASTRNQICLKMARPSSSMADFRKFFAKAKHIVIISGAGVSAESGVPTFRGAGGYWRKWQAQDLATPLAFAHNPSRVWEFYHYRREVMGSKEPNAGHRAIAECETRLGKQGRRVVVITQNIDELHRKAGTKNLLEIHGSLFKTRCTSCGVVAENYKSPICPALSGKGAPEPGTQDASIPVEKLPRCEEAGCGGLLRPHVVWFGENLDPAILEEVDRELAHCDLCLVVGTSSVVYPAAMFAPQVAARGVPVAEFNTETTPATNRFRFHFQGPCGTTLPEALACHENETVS
# PAX8 reporter: PAX8 transcriptional activity inhibition; actives 1.2% (n = 360,000); inhibition, % at 12.6 µM; AID 652154; RMG-I TPO-luciferase reporter, SteadyGlo, 24 h;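 active means mean replicate inhibition at least 60% with every replicate also reaching 60%; inconclusive means only one of the two criteria is met; inactive means mean below 60% and not all replicates reaching 60%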;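 further: luciferase light reporting Pax8 driven TPO promoter activity; plate controls were median of neutral control wells for no effect and mitoxantrone controls for full effect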
# * = called active by the depositor; ? = inconclusive; / = no result given; ! = not active in a repeat.
SMILES,EWS-Fli inh,rRNA inh HTS,LGR2 inh,PGC1a acetyl inh,SIRT5 block,PAX8 reporter
O=C(NCc1ccc2c(c1)OCO2)c1nc(S(=O)(=O)Cc2ccccc2F)ncc1Cl,/,1,8,/,-1,36
CCOc1ccccc1NC(=S)N(CCOC)C1CCN(C(C)=O)CC1,-1,4,1,3,-8,-32
COc1ccc(N(C(=O)c2ccncc2)S(=O)(=O)c2ccc3c4c(cccc24)C(=O)N3C)cc1,2,12,72*,4,-27,-5
COc1ccc(C(=O)/C=C2/C(=O)Nc3ccccc32)c(OC)c1,59*,-14,?,/,2,30
Cc1cc(C2(c3ccc(O)c(C)c3)OC(=O)c3ccccc32)ccc1O,18,-37,0,/,/,32
COC(=O)[C@@]12C[C@@H](CC(=O)N3CCN(C(=O)c4ccco4)CC3)C(=O)N(Cc3ccccc3)C1=CCC(C)(C)C2,-8,-5,-4,/,4,88*
CCOCCOC(=O)c1[nH]c2c(c1C)C(=O)CC(c1ccccc1)C2 (stereo not drawn),?,9,-4,-7,-6,82*
COc1cccc(OC)c1C(=O)NC(=S)Nc1ccc2c(c1)Cc1ccccc1-2,/,3,12,/,-5,17
C[C@@H]1CN([C@H](C)CO)C(=O)c2cc(NC(=O)Nc3ccc(C(F)(F)F)cc3)ccc2O[C@@H](C)CCCCO[C@@H]1CN(C)C(=O)c1ccccc1,-4,0,12,18,2,88*
C[C@@H]1CCCCO[C@H](CN(C)C(=O)Nc2ccc(F)cc2)[C@@H](C)CN([C@H](C)CO)C(=O)c2cc(NS(=O)(=O)c3cn(C)cn3)ccc2O1,-23,2,-5,-7,-9,-22
C[C@@H]1CCCCO[C@@H](CN(C)C(=O)C2CCCCC2)[C@H](C)CN([C@H](C)CO)C(=O)c2cc(NS(=O)(=O)c3ccc(Cl)cc3)ccc2O1,42,-1,23,-2,6,79*
CC1=C/C(=N\OS(=O)(=O)c2ccccc2)C(C)=CC1=O,/,5,36,60*,-4,/
COc1ccc(NC(=O)/C=C/c2ccc(Br)o2)cn1,-47,5,-36,6,34*,-41
CN[C@H]1CCc2cc(OC)c(OC)c(OC)c2-c2ccc(OC)c(=O)cc21,57*,/,12,/,2,90*
C[C@@H]1CN([C@H](C)CO)C(=O)c2cc(NS(=O)(=O)c3ccc(F)cc3)ccc2O[C@@H]1CN(C)Cc1ccc(-c2ccccc2)cc1,11,7,3,-1,16*,/
C[C@@H]1CN([C@H](C)CO)S(=O)(=O)c2ccc(C3=CCCC3)cc2O[C@H]1CN(C)C(=O)C1CCC1,11,-7,14,12,1,/
O=C(CSCc1ccc([N+](=O)[O-])cc1)NC1CC1,83*,6,-11,/,2,4
COc1cc(OC)c(OC)cc1CN1CCCC(C(=O)c2sccc2C)C1 (stereo not drawn),7,-3,-1,2,-4,19
C=C1SC(Nc2c(C)cccc2C)=NC12CCCCC2,-33,-22*,0,-1,-2,3
O=C1CNC(=O)/C1=C/c1ccc(Br)cc1,-6,22,-2,-4,25*,7
Cc1ccc(NC(=O)c2cc3c(s2)CCCC3)cc1S(=O)(=O)Nc1ccccc1Cl,/,/,20,/,/,20
COc1cccc(/C=N/Nc2ccc([N+](=O)[O-])cn2)c1O,-27,-28,67*,29,-3,91*
O=C1NC(c2cccc(Cl)c2)Oc2ccccc21 (stereo not drawn),-1,5,-1,12,0,-11
Cc1noc(C)c1NC(=O)Nc1cccc2c1O[C@H](CN(C)CC1CCCCC1)[C@@H](C)CN([C@H](C)CO)C2=O,-6,-2,-10,-7,-3,-6
Cc1ccccc1S(=O)(=O)N1CC(=O)N2[C@@H](CO)[C@H](c3ccc(C#CC4CC4)cc3)[C@@H]2C1,-8,-3,-1,-5,1,6
SMILES,EWS-Fli inh,rRNA inh HTS,LGR2 inh,PGC1a acetyl inh,SIRT5 block,PAX8 reporter
CC1=CC2=NC(=O)/C(=C/c3cccn3Cc3ccccc3)C(=N)N2O1,5,-35*,10,-11,-2,5
COc1ccc(C2C(C(=O)Nc3cc(OC)c(OC)c(OC)c3)c3ccccc3C(=O)N2C)cc1 (stereo not drawn),60*,4,4,-7,-1,25
N=c1n(CC(=O)c2ccc(Br)s2)c2ccccc2n1Cc1ccccc1,60*,-56,32,-6,2,47
O=c1c2ccccc2nc2c3ccccc3c(NCc3cccnc3)nn12,7,13,22,/,3,-10
C[C@H]1CN([C@@H](C)CO)C(=O)CCCn2nncc2CO[C@H]1CN(C)Cc1cccnc1,-9,2,-4,2,-1,/
CNC(=O)c1ccc(Nc2nnc(-c3ccc(C(N)=O)cc3)c3ccccc23)cc1,12,6,-2,-3,-4,16
C[C@@H]1CN([C@@H](C)CO)C(=O)c2cc(Br)cnc2O[C@H]1CN(C)Cc1cccnc1,1,-1,-4,8,36*!,10
COc1ccc(NC(=O)N(C)C[C@H]2Oc3cc(C#CCC(C)C)ccc3S(=O)(=O)N([C@H](C)CO)C[C@@H]2C)cc1,23,3,16,9,26*,10
O=C(/C=C/c1ccc(F)cc1)NC(=S)N1CCN(Cc2ccccc2)CC1,-8,-34*,-1,/,0,-11
COc1ccc(C#Cc2ccc3c(c2)O[C@H](CN(C)C(=O)Nc2cccc(OC)c2)[C@@H](C)CN([C@H](C)CO)S3(=O)=O)cc1,29,0,15,17,17*,/
Cc1ccc(S(=O)(=O)/N=C2\C=C(Nc3ccc(O)cc3)C(=O)c3ccccc32)cc1,/,/,/,86*,/,/
C[C@@H]1CCCCO[C@@H](CN(C)Cc2ccc(C(F)(F)F)cc2)[C@H](C)CN([C@H](C)CO)C(=O)c2cc(NC(=O)Nc3ccc4c(c3)OCO4)ccc2O1,26,-7,23,-5,5,71*
